Reference: PubChem BioAssay (Tox21)
“And” between values parts separate entries of the source, which are not always exact repeats. Equal entries are not always repeated. Inconclusive results are not listed. The source made the active and inactive calls. Unless noted, calls follow the shape of the dose curve; as a rule, active = well fitted curve in the direction sought with a large enough effect in the repeat runs; inconclusive = weak or mixed curves; inactive = no such curve, though single readings can be large; an effect the other way counts as inactive or inconclusive.

Columns and labels:
[1] = qHTS assay to identify small molecule antagonists of the thyroid receptor (TR) signaling pathway (AID 743065); also: nearly all actives have a fitted effect of over 55% in size; also: potency is read from the fitted curve at half-maximal effect
Procedure, shortened: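 GH3.TRE-Luc rat pituitary cells (two TREs driving luciferase) were dosed with compound, then stimulated with 1 nM T3 (final) for 23.5 h at 37 C. ONE-Glo luminescence was the read-out, with CellTiter-Fluor fluorescence as the cytotoxicity counter-screen.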

[2] = test system: thyroid hormone receptor (rat, GH3 cells); assay: qHTS assay to identify small molecule agonists of the thyroid receptor (TR) signaling pathway (AID 743066; calls by dose curve)
[3] = biological target: Estrogen receptor (Homo sapiens) (UniProt P03372); assay: qHTS assay to identify small molecule antagonists of the estrogen receptor alpha (ER-alpha) signaling pathway (AID 743069; active = well fitted curve in the direction sought with a large enough effect in the signal ratio in the repeat runs, not every such curve was filed as active; the % refers to the signal ratio)
Procedure, shortened: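 Beta-lactamase FRET fluorescence is read after 2 hr at room temperature with LiveBLAzer B/G substrate. Before that, ER-alpha-bla HEK293 cells sit 4 hr after plating, then receive compound plus 17beta-estradiol and incubate 18 hr at 37C.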

[4] = qHTS assay to identify small molecule antagonists of the estrogen receptor alpha (ER-alpha) signaling pathway - cell viability counter screen (AID 743074; calls by dose curve;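 also: HEK293 cells carrying ER-alpha-UAS-bla reporter stimulated with 17beta-estradiol; nearly all actives have a fitted effect of over 45% in size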; also: potency is read from the fitted curve at half-maximal effect)
[5] = biological target: Estrogen receptor (Homo sapiens) (UniProt P03372); assay: qHTS assay to identify small molecule agonists of the estrogen receptor alpha (ER-alpha) signaling pathway using the BG1 cell line (AID 743079); also: nearly all actives have a fitted effect of over 20% in size; also: potency is read from the fitted curve at half-maximal effect
[6] = qHTS assay to identify small molecule antagonists of the estrogen receptor alpha (ER-alpha) signaling pathway using the BG1 cell line (AID 743080; calls by dose curve;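 also: BG1 cells stimulated with 17beta-estradiol alongside compound; series mostly up to about 70 µM; nearly all actives have a fitted effect of over 25% in size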)
Procedure, shortened: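 BG1-Luc-4E2 cells (endogenous full-length ER-alpha, 4xERE luciferase) hormone-starved 5 days in charcoal-stripped FBS, plated 4,000/well for 24 h, then compound plus 17beta-estradiol for 21.5 h at 37 C; ONE-Glo luminescence read.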

[7] = qHTS assay to identify small molecule antagonists of the estrogen receptor alpha (ER-alpha) signaling pathway using the BG1 cell line - cell viability counter screen (AID 743081);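 also: compound given together with 17beta-estradiol as the ER stimulus; nearly all actives have a fitted effect of over 45% in size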; also: potency is read from the fitted curve at half-maximal effect
[8] = biological target: Aromatase (Homo sapiens) (UniProt P11511); assay: qHTS assay to identify aromatase inhibitors (AID 743083); also: nearly all actives have a fitted effect of over 55% in size; also: potency is read from the fitted curve at half-maximal effect
[9] = qHTS assay to identify aromatase inhibitors - cell viability counter screen (AID 743084);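 also: cells stimulated with testosterone during compound exposure; nearly all actives have a fitted effect of over 55% in size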; also: potency is read from the fitted curve at half-maximal effect
[10] = biological target: Aryl hydrocarbon receptor (Homo sapiens) (UniProt P35869); assay: qHTS assay to identify small molecule that activate the aryl hydrocarbon receptor (AhR) signaling pathway (AID 743085); also: nearly all actives have a fitted effect of over 15% in size; also: potency is read from the fitted curve at half-maximal effect;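 as to activation: HG2L7.5c1 human HepG2 liver cells with stably integrated DRE-driven firefly reporter; series mostly up to about 70 µM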
Procedure, shortened: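 Steps: seed HepG2-AhR-luc cells; allow 5 h at 37C; pin-transfer test compound or vehicle; incubate 24 h at 37C; add viability dye (30 min, 37C) and read fluorescence; add luciferase substrate (30 min, RT) and read luminescence.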

[11] = qHTS assay to identify small molecule that activate the aryl hydrocarbon receptor (AhR) signaling pathway - cell viability counter screen (AID 743086); also: nearly all actives have a fitted effect of over 45% in size; also: potency is read from the fitted curve at half-maximal effect
Procedure, shortened: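 HepG2-AhR-luc (HG2L7.5c1) cells, 4000/well, treated 24 h at 37 C with compound; viability measured as CellTiter-Fluor fluorescence after 30 min in the same wells as the luciferase read.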

[12] = qHTS assay to identify small molecule antagonists of the peroxisome proliferator-activated receptor gamma (PPARg) signaling pathway - cell viability counter screen (AID 743194); also: nearly all actives have a fitted effect of over 55% in size; also: potency is read from the fitted curve at half-maximal effect
Procedure, shortened: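 Cytotoxicity counter screen in PPARg-bla HEK293H cells, same wells as reporter assay. Compounds plus 50 nM rosiglitazone (final) for 17 h at 37 C, then viability read by CellTiter-Glo luminescence.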

[13] = qHTS assay for small molecule agonists of the antioxidant response element (ARE) signaling pathway - cell viability counter screen (AID 743203; calls by dose curve; also: nearly all actives have a fitted effect of over 55% in size; also: potency is read from the fitted curve at half-maximal effect)
Procedure, shortened: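 Parallel cytotoxicity read-out for the ARE-bla screen: HepG2 reporter cells, 16 hrs with compounds, then CellTiter-Glo luminescence.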

[14] = qHTS assay for small molecule activators of the heat shock response signaling pathway - cell viability counter screen (AID 743209); also: nearly all actives have a fitted effect of over 50% in size
Procedure, shortened: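 To flag cytotoxic compounds, HSE-bla HeLa cells plated at 1500 cells/well were dosed for 5 h at 37 C, followed by the reporter FRET read and then CellTiter-Glo, with luminescence recorded 30 min after reagent addition.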

[15] = qHTS assay to identify small molecule agonists of the peroxisome proliferator-activated receptor delta (PPARd) signaling pathway - cell viability counter screen (AID 743211); also: nearly all actives have a fitted effect of over 55% in size; also: potency is read from the fitted curve at half-maximal effect
Procedure, shortened: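 Viability of GeneBLAzer PPARd UAS-bla HEK293H cells was assessed after 17 h compound incubation at 37C, using CellTiter-Glo reagent added after the reporter read and luminescence recorded 30 min later.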

[16] = biological target: Estrogen receptor (Homo sapiens) (UniProt P03372); assay: qHTS assay to identify small molecule agonists of the estrogen receptor alpha (ER-alpha) signaling pathway (AID 743075; calls by dose curve;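 also: HEK293 GripTite cells with ER-alpha and UAS-driven beta-lactamase reporter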)
[17] = biological target: Peroxisome proliferator-activated receptor gamma (Homo sapiens) (UniProt P37231); assay: qHTS assay to identify small molecule agonists of the peroxisome proliferator-activated receptor gamma (PPARg) signaling pathway (AID 743094; active = well fitted activation curve with a large enough effect in the signal ratio in the repeat runs, not every such curve was filed as active; the % refers to the signal ratio)
Procedure, shortened: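 Fluorescence-based beta-lactamase readout in HEK293H PPARg UAS-bla cells after 17 h compound exposure (37C) and 1 h B/G FRET substrate incubation at room temperature.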

[18] = qHTS assay for small molecule agonists of the antioxidant response element (ARE) signaling pathway (AID 743202; active = well fitted activation curve with a large enough effect in the signal ratio in the repeat runs, not every such curve was filed as active; the % refers to the signal ratio; also: potency is read from the fitted curve at half-maximal effect)
Procedure, shortened: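 HepG2 ARE-bla reporter line, 2,000 cells/well; 5 h preincubation 37 C/5% CO2; compound (DMSO) 16 h 37 C; B/G FRET substrate 2 h RT; fluorescence intensity.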

[19] = qHTS assay for small molecule activators of the heat shock response signaling pathway (AID 743210; active = well fitted activation curve with a large enough effect in the signal ratio in the repeat runs, with a control signal flat, not every such curve was filed as active; the % refers to the signal ratio;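 also: HeLa cells with beta-lactamase reporter driven by heat shock elements; series mostly up to about 63 µM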)
Procedure, shortened: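 Beta-lactamase reporter read-out: FRET substrate fluorescence after 2.5 h at RT, following 5 h compound treatment at 37 C of HeLa cells carrying HSE-driven bla reporter; quantitative HTS format.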

[20] = biological target: Peroxisome proliferator-activated receptor gamma (Homo sapiens) (UniProt P37231); assay: qHTS assay to identify small molecule antagonists of the peroxisome proliferator-activated receptor gamma (PPARg) signaling pathway (AID 743191; calls by dose curve; also: series mostly up to about 63 µM; nearly all actives have a fitted effect of over 30% in size)
Procedure, shortened: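 GeneBLAzer PPARg UAS-bla HEK293H cells, 5 h post-plating, exposed to compounds 17 h at 37C. LiveBLAzer B/G FRET substrate added for 1 h at room temperature; beta-lactamase reporter read by fluorescence intensity.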

Measured: Potency

Chain of Aromatase (Homo sapiens) (P11511 whole entry, looked up): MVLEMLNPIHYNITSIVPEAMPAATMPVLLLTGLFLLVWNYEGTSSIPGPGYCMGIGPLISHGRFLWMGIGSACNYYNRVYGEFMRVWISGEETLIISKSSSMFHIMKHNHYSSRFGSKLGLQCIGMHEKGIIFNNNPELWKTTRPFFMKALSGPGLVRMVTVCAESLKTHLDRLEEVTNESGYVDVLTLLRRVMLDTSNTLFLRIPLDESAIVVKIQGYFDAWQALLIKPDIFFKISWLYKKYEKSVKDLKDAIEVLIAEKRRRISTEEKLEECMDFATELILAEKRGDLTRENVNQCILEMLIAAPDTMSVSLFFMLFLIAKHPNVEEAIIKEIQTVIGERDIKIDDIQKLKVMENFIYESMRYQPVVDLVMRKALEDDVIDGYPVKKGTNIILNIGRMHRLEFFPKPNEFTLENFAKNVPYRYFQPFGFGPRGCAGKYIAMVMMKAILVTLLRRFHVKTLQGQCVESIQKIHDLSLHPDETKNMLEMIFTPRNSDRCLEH
Chain of Peroxisome proliferator-activated receptor gamma (Homo sapiens) (P37231 whole entry, looked up): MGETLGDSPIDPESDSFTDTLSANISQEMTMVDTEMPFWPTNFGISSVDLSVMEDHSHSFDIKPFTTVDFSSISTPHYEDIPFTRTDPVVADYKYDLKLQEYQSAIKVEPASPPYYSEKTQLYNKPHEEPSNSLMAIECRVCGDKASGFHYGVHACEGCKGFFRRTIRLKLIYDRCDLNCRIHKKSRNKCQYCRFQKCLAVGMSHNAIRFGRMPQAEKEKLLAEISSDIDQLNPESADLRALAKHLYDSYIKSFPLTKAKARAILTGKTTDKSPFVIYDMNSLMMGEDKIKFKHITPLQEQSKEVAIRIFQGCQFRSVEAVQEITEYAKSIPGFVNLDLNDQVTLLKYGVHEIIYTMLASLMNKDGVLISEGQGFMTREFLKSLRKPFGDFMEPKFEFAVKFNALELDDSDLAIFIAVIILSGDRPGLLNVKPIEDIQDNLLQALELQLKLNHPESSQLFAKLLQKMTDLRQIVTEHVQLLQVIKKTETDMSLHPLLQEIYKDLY
Chain of Estrogen receptor (Homo sapiens) (P03372 whole entry, looked up): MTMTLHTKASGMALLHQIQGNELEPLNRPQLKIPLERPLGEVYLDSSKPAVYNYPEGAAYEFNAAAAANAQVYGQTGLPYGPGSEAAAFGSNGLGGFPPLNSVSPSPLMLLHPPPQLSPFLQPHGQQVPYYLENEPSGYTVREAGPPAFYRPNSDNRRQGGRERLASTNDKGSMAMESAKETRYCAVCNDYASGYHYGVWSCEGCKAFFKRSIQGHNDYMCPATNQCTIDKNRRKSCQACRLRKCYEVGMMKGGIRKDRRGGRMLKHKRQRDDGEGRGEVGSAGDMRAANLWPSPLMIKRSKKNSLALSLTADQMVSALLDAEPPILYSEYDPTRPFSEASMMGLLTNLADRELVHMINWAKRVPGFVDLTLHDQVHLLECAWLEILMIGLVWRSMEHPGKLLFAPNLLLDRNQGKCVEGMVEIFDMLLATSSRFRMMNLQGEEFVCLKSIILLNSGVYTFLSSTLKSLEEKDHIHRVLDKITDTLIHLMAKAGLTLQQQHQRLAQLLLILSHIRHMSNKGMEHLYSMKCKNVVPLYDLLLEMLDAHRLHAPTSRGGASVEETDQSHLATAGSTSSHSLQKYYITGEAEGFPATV
Chain of Aryl hydrocarbon receptor (Homo sapiens) (P35869 whole entry, looked up): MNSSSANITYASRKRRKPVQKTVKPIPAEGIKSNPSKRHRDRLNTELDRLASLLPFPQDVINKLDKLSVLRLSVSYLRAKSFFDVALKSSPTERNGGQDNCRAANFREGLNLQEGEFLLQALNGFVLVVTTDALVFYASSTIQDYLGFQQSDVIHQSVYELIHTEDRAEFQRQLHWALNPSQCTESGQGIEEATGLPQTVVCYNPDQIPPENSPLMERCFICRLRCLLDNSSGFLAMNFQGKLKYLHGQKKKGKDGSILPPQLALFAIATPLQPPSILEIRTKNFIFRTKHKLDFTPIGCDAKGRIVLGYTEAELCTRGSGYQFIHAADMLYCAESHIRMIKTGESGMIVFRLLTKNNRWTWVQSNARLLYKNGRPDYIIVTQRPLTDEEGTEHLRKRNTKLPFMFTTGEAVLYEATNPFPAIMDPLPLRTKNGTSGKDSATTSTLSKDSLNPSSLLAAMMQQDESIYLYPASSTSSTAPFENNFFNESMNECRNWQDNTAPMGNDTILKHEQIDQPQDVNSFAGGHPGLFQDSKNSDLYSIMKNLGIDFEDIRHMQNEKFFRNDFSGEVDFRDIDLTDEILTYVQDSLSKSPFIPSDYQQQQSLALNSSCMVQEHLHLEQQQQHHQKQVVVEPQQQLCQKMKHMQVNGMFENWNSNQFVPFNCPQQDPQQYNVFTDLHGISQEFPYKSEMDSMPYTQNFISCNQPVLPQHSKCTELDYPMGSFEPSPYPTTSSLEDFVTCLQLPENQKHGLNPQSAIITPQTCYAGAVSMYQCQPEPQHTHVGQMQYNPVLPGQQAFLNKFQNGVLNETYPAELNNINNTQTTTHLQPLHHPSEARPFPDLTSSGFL

CCCCCCCCCCCC(=O)OCC(C)OC(=O)CCCCC(=O)O (stereo not given)
not listed: [16] | [17] | [18] | [19] | [20]
inactive: all other assays above

CCCCCCCCCCC[C@@H](C[C@@H]1OC(=O)[C@H]1CCCCCC)OC(=O)[C@H](CC(C)C)NC=O
not listed: [3] | [7] | [15] | [17] | [18] | [19] | [20]
inactive: all other assays above

CC(=O)c1ccc(C(C)=O)cc1
not listed: [3] | [5] | [6] | [12] | [16] | [20]
inactive: all other assays above

Cc1cc(C(C#N)c2ccc(Cl)cc2)c(Cl)cc1NC(=O)c1cc(I)cc(I)c1O (stereo not given)
inactive: [2] | [16] | [7] | [9] | [11]
active: [1] 26.6 µM | [4] 5.35 µM | [12] 3.76 µM | [13] 33.5 µM | [15] 29.8 µM

O=C1C(c2[nH]c3ccc(S(=O)(=O)O)cc3c2O)=Nc2ccc(S(=O)(=O)O)cc21
not listed: [3] | [5] | [6] | [16] | [18]
inactive: all other assays above

O=S(=O)(O)c1ccccc1/C=C/c1ccc(-c2ccc(/C=C/c3ccccc3S(=O)(=O)O)cc2)cc1
inactive: [1] | [2] | [4] | [5] | [6] | [8] | [10] | [12] | [13] | [14] | [15]

O=c1[nH]c(=O)n([C@H]2C[C@H](O)[C@@H](CO)O2)cc1F
active: [1] 0.75 µM | [4] 0.379 µM
not listed: [3] | [6] | [12] | [13] | [15] | [17] | [18]
inactive: all other assays above

O=C(O)c1cc(N=Nc2ccc([N+](=O)[O-])cc2)ccc1O
active: [1] 47.7 µM | [5] 60 µM | [7] 53.5 µM | [9] 26.8 µM | [10] 3.37 µM | [11] 53.5 µM | [18] 60 µM
not listed: [3] | [6] | [12] | [17] | [20]
inactive: all other assays above

Cc1ccc(O)c(N)c1
inactive: [2] | [4] | [16] | [7] | [14]
active: [1] 43.3 µM | [10] 34.4 µM

O=C(O)CCN(C1(C(=O)NO)CCCC1)S(=O)(=O)c1ccc(Oc2ccc(F)cc2)cc1
not listed: [3] | [5] | [6] | [12] | [16] | [18]
inactive: all other assays above

C=Cc1ccccc1C=C
not listed: [4]
inactive: all other assays above

CCCCCCC1CCCC(=O)O1 (stereo not given)
inactive: [1] | [2] | [4] | [7] | [11] | [12] | [18] | [13] | [14] | [19] | [15]

CN(C)C(=O)COC(=O)Cc1ccc(OC(=O)c2ccc(N=C(N)N)cc2)cc1
inactive: [1] | [2] | [4] | [7] | [11] | [12] | [18] | [13] | [14] | [15]

CCCCN(CCCC)CC(O)c1cc(Cl)cc2c1-c1ccc(Cl)cc1/C2=C/c1ccc(Cl)cc1 (stereo not given)
active: [1] 29.8 µM | [5] 23.7 µM | [10] 26.6 µM
not listed: [2] | [4] | [13] | [14] | [15] | [19] | [20]
inactive: all other assays above

Nc1nc(N)nc(-c2cc(Cl)ccc2Cl)n1
not listed: [3] | [5] | [6] | [8] | [16] | [17] | [20]
inactive: all other assays above

Oc1ccccc1O
inactive: [2] | [7] | [11] | [17] | [20] | [12] | [14] | [15]
active: [1] 43.8 µM and 43.3 µM | [8] 27.6 µM | [9] 31 µM | [18] 30.6 µM
